Measurements taken from article PMC4336329 (PLoS ONE, 2015).
The campaign covered roughly 310,000 compounds. About 14,000 (4.5%) showed an effect of 50% or more. Effects have a minus sign here. The entries come from a sample that favours strong results as a whole.

Target: human ether-à-go-go-related gene (hERG) potassium channel (human, UniProt Q12809)
Assay: primary screen, population patch clamp on CHO cells stably expressing hERG; higher = less effect of the substance
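Further: peak tail current of the secondary pulse compared with the same well before compound.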

Chain of human ether-à-go-go-related gene (hERG) potassium channel (Q12809 whole entry, looked up): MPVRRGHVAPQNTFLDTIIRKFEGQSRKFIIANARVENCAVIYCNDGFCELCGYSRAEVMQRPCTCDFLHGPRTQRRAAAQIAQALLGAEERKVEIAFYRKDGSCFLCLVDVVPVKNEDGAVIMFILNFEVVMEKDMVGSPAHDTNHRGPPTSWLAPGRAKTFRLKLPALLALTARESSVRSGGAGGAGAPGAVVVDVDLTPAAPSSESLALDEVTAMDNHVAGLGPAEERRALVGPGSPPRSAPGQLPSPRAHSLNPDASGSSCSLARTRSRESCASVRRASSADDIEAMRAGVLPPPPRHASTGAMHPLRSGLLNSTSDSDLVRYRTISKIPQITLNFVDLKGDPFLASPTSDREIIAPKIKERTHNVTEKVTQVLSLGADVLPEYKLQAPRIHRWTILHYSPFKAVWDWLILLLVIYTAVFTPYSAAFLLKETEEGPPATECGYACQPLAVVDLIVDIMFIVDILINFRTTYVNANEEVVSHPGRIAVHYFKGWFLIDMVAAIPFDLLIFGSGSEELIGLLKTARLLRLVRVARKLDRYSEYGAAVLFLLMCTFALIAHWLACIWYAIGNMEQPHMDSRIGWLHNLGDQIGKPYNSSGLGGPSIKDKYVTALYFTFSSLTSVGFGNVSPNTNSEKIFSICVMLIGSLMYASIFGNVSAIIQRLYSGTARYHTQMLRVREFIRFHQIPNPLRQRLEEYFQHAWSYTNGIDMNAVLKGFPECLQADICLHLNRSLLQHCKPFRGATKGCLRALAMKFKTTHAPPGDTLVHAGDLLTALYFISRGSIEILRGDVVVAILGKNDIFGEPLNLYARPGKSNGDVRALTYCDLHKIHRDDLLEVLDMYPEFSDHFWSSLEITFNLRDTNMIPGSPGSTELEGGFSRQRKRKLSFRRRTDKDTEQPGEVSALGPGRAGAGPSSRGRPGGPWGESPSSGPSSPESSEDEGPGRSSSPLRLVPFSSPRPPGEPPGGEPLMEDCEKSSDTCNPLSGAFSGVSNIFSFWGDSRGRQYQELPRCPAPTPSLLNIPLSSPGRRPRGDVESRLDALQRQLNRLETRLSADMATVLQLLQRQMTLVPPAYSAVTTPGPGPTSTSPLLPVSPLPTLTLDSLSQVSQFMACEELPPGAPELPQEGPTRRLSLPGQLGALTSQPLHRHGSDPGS

SMILES | hERG current change (%, negative = inhibition) at 10uM [%]
COc1ccc(CCNC(=O)CCS(=O)(=O)c2ccc3c(c2)NC(=O)CO3)cc1OC | 14.5
O=C1NCN(c2ccccc2)C12CCN(CCCC(c1ccc(F)cc1)c1ccc(F)cc1)CC2 | -75.8
FC(F)(F)c1ccccc1CN1CCC(Cc2ccccc2)CC1 | 12
COc1cc(CNCc2ccccn2)ccc1OCC(=O)NC1CCCCC1.Cl | -14.5
CN1CCN(C(=O)/C(=C/c2ccc(N(C)C)cc2)NC(=O)c2ccccc2)CC1 | -17.5
OCCC1CN(CCCc2ccccc2)CCN1Cc1ccc(F)cc1 (stereo not drawn) | -66.6
Cc1cccc(NC(=O)COc2coc(CN3CCN(Cc4ccccc4)CC3)cc2=O)c1 | -65
COc1ccc(CN2C(=O)[C@H]3Cc4c([nH]c5ccccc45)C(C)(C)N3C2=O)cc1 | 7
CC(C)C1Oc2ccccc2N(CC(=O)N(C)C2CCCCC2)C1=O (stereo not drawn) | -10.1
Cc1ccc(-c2nnc(N3CCCCCC3)c3ccccc23)cc1 | 1
Cc1cccc(N2CCN(CC(=O)Nc3nccs3)CC2)c1C | -45.3
O=C(CN1CCN(C(=O)N2CCCCC2)CC1)Nc1ccc(F)cc1 | -74.9
CCCc1[nH]n(-c2ccc([N+](=O)[O-])cc2)c(=O)c1C=NCCCn1ccnc1 | -76.4
Cc1ccc2ncnc(Oc3ncccc3NC(=O)C(C)(C)C)c2c1 | 13.8
COCCNC(=O)c1c(N)n(/N=C/c2ccc(F)cc2)c2nc3ccccc3nc12 | -0.595
COc1cccc(/C=C2/Sc3ccc(C(=O)NCCN4CCCCCC4)cc3NC2=O)c1 | -47.3
Cc1ccccc1C(=O)N1CC(=O)Nc2ccc(F)cc2C1c1ccc(F)cc1 (stereo not drawn) | -16.1
Cc1cnc(NC(=O)c2ccco2)s1 | 13.9
Cc1nc(C)c(C(=O)NNS(=O)(=O)c2ccccc2)s1 | 8.26

SMILES | hERG current change (%, negative = inhibition) at 10uM [%]
CC1=C(C(=O)Nc2ccccc2)C(c2cccs2)NC(=O)N1 (stereo not drawn) | 15.6
CCC(C)NCC(=O)Nc1ccc([N+](=O)[O-])cc1C(=O)Nc1ccccc1F (stereo not drawn) | -34.7
CCN1CCN(C(=O)c2ccc(CSc3ccc(C)cc3)cc2)CC1 | -63.6
O=C(O)CNC(=S)N(Cc1ccccc1F)C1CCCCC1 | 0.581
Cc1ccn2cc(C(=O)N3CCN(c4cnn(-c5ccccc5)c(=O)c4Cl)CC3)nc2c1 | -46.7
CCC(=O)N/N=c1/sc2ccccc2n1C | 13.9
Nc1cc(C(=O)N2CCCC2)cc(C(=O)N2CCCC2)c1 | 11.9
CC(=O)N1CCN(C(=O)CSc2nc3c(cnn3-c3ccccc3)c(=O)[nH]2)CC1 | -9.1
Fc1ccc2[nH]c3c(N4CCN(C5CCCCC5)CC4)ncnc3c2c1 | -46.7
CCCc1nnc(NC(=O)CN2CCN(C)CC2)s1.Cl | -1.91
COc1ccccc1-c1nnc2sc(COc3ccccc3)nn12 | -2.14
COc1cc(CN2CCN(c3cc(C)ccc3C)CC2)cc([N+](=O)[O-])c1O | 7.26
COc1ccc(OC)c2c1cc(C(=O)N[C@@H](C)C(=O)N[C@@H](C(=O)O)c1ccccc1)n2C | 19.2
CCc1ccc(C(=O)NNC(=O)CCc2nc3ccccc3c(=O)[nH]2)cc1 | -7.54
COc1ccc(CNC(=O)C/C(C)=N/NC(=O)c2ccc(OC)cc2OC)cc1 | -10.5
CC1(c2ccc(OC(F)F)cc2)NC(=O)N(CC(=O)Nc2ccccc2)C1=O (stereo not drawn) | -51.3
Cc1cc(C(=O)NC2CCCN(Cc3ccc(Cl)cc3)C2)no1 (stereo not drawn) | -34.6
Nc1nonc1-n1nnc(C(=O)N/N=C/c2cccc(Cl)c2)c1-c1cccs1 | 3.81
CC(=O)c1ccc(N2CCN(S(=O)(=O)c3ccc4ccccc4c3)CC2)cc1 | 3.28

SMILES | hERG current change (%, negative = inhibition) at 10uM [%]
CCN(CC(=O)Nc1c(F)cccc1F)C(=O)C1CCC1 | -13.8
O=C(O)CC(CC(=O)Nc1ccc(-c2ccccc2)cc1)c1ccccc1 (stereo not drawn) | 9.93
CN1CCN(C(=O)/C(=C/c2cn(S(=O)(=O)N(C)C)c3ccccc23)NC(=O)c2ccccc2)CC1 | 0.665
CCN1CCN(c2ccc(S(=O)(=O)N3CCCCC3)cc2NC(=O)Cc2ccc(Cl)c(Cl)c2)CC1 | -48.5
C=CCc1ccc(OCCCCCN2CCOCC2)c(OC)c1.O=C(O)C(=O)O | -18.1
CCOC(=O)C1(CCCc2ccccc2)CCN(C(=O)Cc2nonc2C)CC1 | -51.3
CCOc1ccc(C(c2nnnn2Cc2ccccc2)N2CCN(C(=O)c3ccco3)CC2)cc1.Cl (stereo not drawn) | -57
CC/C(O)=C1\C(=O)CCCC1=NCCc1c(C)[nH]c2ccc(C)cc12 | -14
COC(=O)c1ccc(NC(=O)CSCc2ccccc2)cc1 | -13.8
CC(=O)NC1(C(F)(F)F)N=C2SCCN2C1=O (stereo not drawn) | 7.4
CC(=O)N1N=C(c2ccc(C)cc2)OC1c1ccc(Br)cc1 (stereo not drawn) | 27.8
C=CCn1c(Cc2cccs2)nnc1SCC(=O)Nc1cc(OC)cc(OC)c1 | -27.8
O=C(NC1CCCC1)C(=O)N(Cc1cccnc1)C(C(=O)NC1CCCC1)c1ccco1 (stereo not drawn) | 19.6
Cc1cc(NC(=O)c2c([N+](=O)[O-])cnn2C)no1 | 14.2
CCOC(=O)c1c(CSc2ccccc2)n(C)c2ccc(O)cc12 | 21.3
Cc1ccccc1N1C(=O)C(Oc2ccc(Cl)cc2)C1CNCCCOC(C)C (stereo not drawn) | -53.4
COc1ccc(C(=O)N/C(=C\c2cn(C)c3ccccc23)C(=O)N2CCN(C)CC2)cc1 | -7.61
COc1ccc(-c2nc3ccccn3c2NCc2ccc3c(c2)OCO3)cc1 | -82.4
COc1ccccc1N/C(=N/S(=O)(=O)c1ccc(Cl)cc1)c1ccccc1 | -35.1
